For eight compounds, Potency and activity, negative = cell killing results are on record in PubChem BioAssay (NCATS).

Structures are written as SMILES. Values joined by “and” are separate entries in the source; they are usually repeats but may differ in a detail not shown here. Identical values can stand only once. Inconclusive results are not listed. The source holds several records for some structures; these can differ, active in one and inactive in another. Active and inactive are the calls of the source. The call rests on the fitted dose curve; in most records, active means well fitted curve in the direction sought with a large enough effect; inconclusive means small, poorly fitted or top-dose-only effect, or another doubt; inactive means no such curve, though single readings can be large; an effect the other way counts as inactive or inconclusive.

The subject of one assay is C33A. Kind of assay: Primary qHTS to identify gynecologic anti-cancer compounds using libraries of approved drugs and bioactive compounds (AID 1345084). Further: nearly all actives have a fitted effect of over 55% in size. The conditions noted are these: Gynecologic cancer cell panel viability, ATPlite luminescence, 48 h; series mostly up to 57.5 µM. In short, it runs like this: (§1)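 Five-point cytotoxicity, 48 h drug exposure at 37 C, 5% CO2, on cells seeded 16 h beforehand. ATP content read by ATPlite luminescence.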
In general terms: In qHTS, concentration-response curves come from the screen itself.

For the next assay, the system named is CAOV3. The assay is described as above. The conditions noted are these: Gynecologic cancer cell panel viability, ATPlite luminescence, 48 h; series mostly up to 57.5 µM. In short, it runs like this:
as §1
Background: ATP-based viability assays read luminescence as a measure of living cells.

For the next assay, the system named is CASKI. The description is as above. The conditions noted are these: Gynecologic cancer cell panel viability, ATPlite luminescence, 48 h; series mostly up to 57.5 µM. In short, it runs like this:
as §1

The next assay relates to Es-2. The assay is described as above. To be noted: Gynecologic cancer cell panel viability, ATPlite luminescence, 48 h; series mostly up to 57.5 µM. In short, it runs like this:
as §1

The next assay deals with Hek293T. Described as above. The conditions noted are these: Gynecologic cancer cell panel viability, ATPlite luminescence, 48 h, control line for the selectivity index; series mostly up to 57.5 µM. In short, it runs like this:
as §1

A further assay has as its system JEG-3. Described as above. The conditions noted are these: Gynecologic cancer cell panel viability, ATPlite luminescence, 48 h; series mostly up to 57.5 µM. Summed up: as §1
The subject of the next assay is OV90. Described as above. To be noted: Gynecologic cancer cell panel viability, ATPlite luminescence, 48 h; series mostly up to 57.5 µM. In short, it runs like this:
as §1

A further assay has as its system SKOV3. Described as above. The conditions noted are these: Gynecologic cancer cell panel viability, ATPlite luminescence, 48 h; series mostly up to 57.5 µM. Summed up: as §1
A further assay concerns Tov-21-G. Described as above. To be noted: Gynecologic cancer cell panel viability, ATPlite luminescence, 48 h; series mostly up to 57.5 µM. In short, it runs like this: as §1
In another assay the test system is Tov112D. The description is as above. To be noted: Gynecologic cancer cell panel viability, ATPlite luminescence, 48 h; series mostly up to 57.5 µM. Summed up:
as §1

Assay [1] can be described thus: Drug repurposing screens with cells derived from glioblastoma tumor samples (AID 1345199). Further: nearly all actives have a fitted effect of over 40% in size. The conditions noted are these: GBM patient neurospheres viability, ATP luminescence, 48 h. In short, it runs like this: (§2)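 Primary testing used CD133+ neurospheres from four GBM patients, seven concentrations, 48 h exposure and ATP-based viability; confirmation added three slower-growing patient lines.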

The next assay deals with astro. Described as above. To be noted: viability, ATP luminescence, 48 h; series mostly up to 45.9 µM. In short, it runs like this:
as §2

For a further assay, the system named is HeLa. Put plainly: Primary qHTS to identify gynecologic anti-cancer compounds using libraries of approved drugs and bioactive compounds (AID 1345084). Further: nearly all actives have a fitted effect of over 55% in size. The conditions noted are these: Gynecologic cancer cell panel viability, ATPlite luminescence, 48 h; series mostly up to 57.5 µM. Summed up: as §1
The next assay concerns PA-1. The description is as above. To be noted: Gynecologic cancer cell panel viability, ATPlite luminescence, 48 h; series mostly up to 57.5 µM. In short, it runs like this: as §1
In the next assay the test system is MKL-1. Put plainly: qHTS assay to identify novel small-molecules to repurpose for Merkel cell carcinoma treatment (AID 1296009). Further: nearly all actives have a fitted effect of over 60% in size. The conditions noted are these: MCC and control cell lines, CellTiter-Glo viability, 72 h; series mostly up to 46 µM. In short, it runs like this: (§3)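 Viability readout: ATP luminescence (CellTiter-Glo) after 72 hr drug exposure at 37 degree celsius. Dose-response format was 8 points for NPC and 11 points for MIPE; data normalized to in-plate controls.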

Another assay concerns UISO. The assay is described as above. To be noted: MCC and control cell lines, CellTiter-Glo viability, 72 h; series mostly up to 46 µM. Summed up:
as §3

For the next assay, the system named is WaGa. The description is as above. The conditions noted are these: MCC and control cell lines, CellTiter-Glo viability, 72 h; series mostly up to 46 µM. In short, it runs like this: as §3
Another assay relates to MKL-2. Described as above. To be noted: MCC and control cell lines, CellTiter-Glo viability, 72 h; series mostly up to 46 µM. In short, it runs like this: as §3
[2] abbreviates: at 45.9 µM (top of the series), tumour line B.
Setting [3] is: at 45.9 µM (top of the series), tumour line D.
Where [4] appears, read: at 46.1 µM (top of the series), tumour line C.
Setting [5] is: at 21.2 µM (top of the series), tumour line B.
[6] abbreviates: at 21.3 µM (top of the series), tumour line A.
On the % scale 0 is the no-effect control and ±100 the full control effect; potency means the concentration at half of the fitted maximal effect.

For the compound `CCCc1nc(C)c2c(=O)[nH]c(-c3cc(S(=O)(=O)N4CCN(CC)CC4)ccc3OCC)nn12`, the Potency entry in the assay with C33A, in the assay on CAOV3, in the assay with CASKI, with Es-2, with Hek293T and in the assay with JEG-3 was “inactive” throughout. Moreover, the Potency result in the assay with OV90, with SKOV3, with Tov-21-G, with Tov112D and in the assay on astro was “inactive” throughout. In addition, the figures for the activity, negative = cell killing in [1] (setting [2]), in [1] (setting [3]) and in assay [1] (setting [4]) were -13% (inactive), -20.9% (inactive) and -8.37% (inactive), respectively. Moreover, the Potency in assay [1] (tumour line A) is 17.8 µM (active).

Regarding `NC(N)=NC(N)=NCCc1ccccc1`, the Potency entry in the assay with CAOV3, with HeLa, in the assay on Hek293T, in the assay on JEG-3, in the assay on Tov-21-G and in the assay on Tov112D was “inactive” in each case. Besides, the Potency result with astro was “inactive”. Besides, the Potency with SKOV3 was 14.1 µM (active); in assay [1] (tumour line D), 25.1 µM (active). Also, the figures for the activity, negative = cell killing in assay [1] (setting [5]), in assay [1] (setting [6]) and in assay [1] (setting [2]) were -24.6% (inactive), -28.1% (inactive) and -14.4% (inactive), respectively.

With `CN1CCN(c2c(F)cc3c(=O)c(C(=O)O)cn(CCF)c3c2F)CC1`, the Potency result with C33A, in the assay on CAOV3, in the assay on CASKI, in the assay with Es-2, in the assay with Hek293T and in the assay with JEG-3 was “inactive” each time. Further, the Potency entry in the assay with OV90, in the assay with PA-1, in the assay with SKOV3, with Tov-21-G, in the assay with Tov112D and with astro was “inactive” in each case. In addition, the activity, negative = cell killing in [1] (setting [2]) is -2.67% (inactive); in [1] (setting [3]) it was -2.82% (inactive); in [1] (at 46 µM (top of the series), tumour line A), -15.5% (inactive); in assay [1] (setting [4]), -9.27% (inactive).

`Nc1[nH]c(=O)ncc1F`: the Potency result in the assay on C33A, with CAOV3, in the assay with CASKI, in the assay on Es-2, in the assay on Hek293T and in the assay on JEG-3 was “inactive” each time. Further, the Potency entry in the assay on OV90, in the assay with PA-1, with SKOV3, in the assay on Tov-21-G, with Tov112D and with astro was “inactive” in each case. The activity, negative = cell killing in assay [1] (at 20 µM (top of the series), tumour line C) is 6.56% (inactive); in [1] (setting [5]) it was -3.24% (inactive); in assay [1] (at 21.2 µM (top of the series), tumour line D), -9.05% (inactive); in assay [1] (setting [6]) it was -15% (inactive).

In the case of `CC[C@H](C)C(=O)O[C@H]1C[C@@H](C)C=C2C=C[C@H](C)[C@H](CC[C@@H]3C[C@@H](O)CC(=O)O3)[C@H]21`, the Potency with MKL-1 is 23.7 µM (active) and inactive; in the assay with UISO, 9.44 µM (active) and 20.9 µM (active); in the assay with astro, 0.447 µM (active). The Potency entry in the assay on WaGa, in the assay with C33A, in the assay on CAOV3, with CASKI, in the assay on Es-2 and in the assay on Hek293T was “inactive” each time. Also, the Potency entry in the assay on JEG-3, in the assay with OV90, in the assay with PA-1, in the assay with SKOV3, with Tov-21-G and in the assay on Tov112D was “inactive” throughout.

`N[C@@H](Cc1ccc(O)c(O)c1)C(=O)O`: the activity, negative = cell killing in assay [1] (setting [4]) was 28.9% (inactive). Besides, the Potency in assay [1] (tumour line A) is 12.6 µM (active).

Turning to `Cc1c(-c2ccc(O)cc2)n(Cc2ccc(OCCN3CCCCCC3)cc2)c2ccc(O)cc12`, the Potency result in the assay with Hek293T, in the assay on JEG-3 and with Tov-21-G was “inactive” each time.

For the compound `Nc1nc(N)nc(-c2cc(Cl)ccc2Cl)n1`, the Potency entry in the assay on MKL-1, with MKL-2, in the assay on UISO, in the assay with WaGa, with C33A and with CAOV3 was “inactive” each time. The Potency entry in the assay with CASKI, with Es-2, in the assay on HeLa, in the assay on Hek293T, in the assay on JEG-3 and in the assay on OV90 was “inactive” each time. Besides, the Potency result with PA-1, with SKOV3, in the assay on Tov-21-G, in the assay with Tov112D and in the assay on astro was “inactive” in each case. In addition, the activity, negative = cell killing in assay [1] (setting [2]) is 1.99% (inactive); in assay [1] (setting [3]) it was 7.54% (inactive); in assay [1] (setting [4]), 13.1% (inactive).
